# Assay outcomes deposited in PubChem BioAssay by The Scripps Research Institute Molecular Screening Center.
# GPR151 ag: human GPR151 activation. Q8TDV0. PathHunter beta-arrestin GPR151 cells, luminescence. activation, % at 11.2 µM. hit rate 1% among 650,000. AID 1508602; in the data active = activation above about 4.9%;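 note: 0% = median of compound wells and 100% = cells with positive control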
# MITF inh: inhibitors of human MITF; inhibition, % at 2.6 µM; AlphaScreen MITF homodimerization, bead proximity signal; O75030; AID 1259374; hit rate 0.91% among 650,000; in the data active = inhibition above about 50%;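 note: 0% = vehicle wells with protein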
# TEAD-YAP block: TEAD-YAP interaction inhibition; hit rate 1.4% among 640,000; HEK-TIYL cells, TEAD-Gal4/YAP UAS-luciferase luminescence; inhibition, % at 9.12 µM; AID 1259422; in the data active = inhibition above about 32%;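 note: 0% = median of test compound wells and 100% = reference inhibitor wells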
# FBW7 act: human FBW7 E3 ligase activation, primary screen. Q969H0. AID 1259310. normalized activity (activation), % at 26.1 µM. hit rate 0.13% among 650,000. AlphaScreen FBW7–phospho-cyclin E peptide binding, activator screen; in the data active = normalized activity above about 1.9%;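 note: purified mutant Fbw7 with reduced substrate affinity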
# Target sequence (Q969H0 whole entry, looked up): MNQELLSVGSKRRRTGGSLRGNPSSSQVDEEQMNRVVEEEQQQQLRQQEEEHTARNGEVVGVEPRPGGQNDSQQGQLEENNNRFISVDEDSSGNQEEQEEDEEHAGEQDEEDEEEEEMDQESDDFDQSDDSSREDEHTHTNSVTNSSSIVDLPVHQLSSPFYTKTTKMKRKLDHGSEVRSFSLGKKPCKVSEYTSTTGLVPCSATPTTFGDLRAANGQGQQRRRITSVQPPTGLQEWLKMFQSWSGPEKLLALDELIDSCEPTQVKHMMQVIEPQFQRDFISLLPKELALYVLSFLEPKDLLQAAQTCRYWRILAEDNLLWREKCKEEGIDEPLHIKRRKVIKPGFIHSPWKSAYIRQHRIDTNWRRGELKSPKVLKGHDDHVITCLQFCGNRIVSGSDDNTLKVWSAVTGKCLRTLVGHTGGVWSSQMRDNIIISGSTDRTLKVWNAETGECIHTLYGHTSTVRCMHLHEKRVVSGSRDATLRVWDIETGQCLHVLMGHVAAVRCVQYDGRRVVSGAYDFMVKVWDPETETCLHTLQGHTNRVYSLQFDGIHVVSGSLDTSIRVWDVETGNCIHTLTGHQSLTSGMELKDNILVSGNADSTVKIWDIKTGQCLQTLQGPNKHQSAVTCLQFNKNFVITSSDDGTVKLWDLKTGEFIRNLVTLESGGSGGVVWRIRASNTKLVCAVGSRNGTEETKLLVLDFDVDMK
# Active calls of the source: *; / = not tested or not shown. The list is not random: actives were taken first. Their share in the collection is about 3.4%.
SMILES,GPR151 ag,MITF inh,TEAD-YAP block,FBW7 act
CC(Nc1cc(N2CCN(C(=O)c3ccco3)CC2)ccc1[N+](=O)[O-])C12CC3CC(CC(C3)C1)C2 (configuration not stated),1,-14,43*,0
CC(=O)Oc1cc(C(=O)Nc2ccc(F)cc2)cc(C(=O)Nc2ccc(F)cc2)c1,0,15,18,0
OC1CCC(Nc2nc(Nc3ccc(N4CCOCC4)cc3)c3ncn(-c4ccccc4)c3n2)CC1 (configuration not stated),1,21,38*,0
CC(=O)c1cccc(NC(=O)CSC2N=c3ccc([N+](=O)[O-])cc3=N2)c1 (configuration not stated),0,71*,-1,0
Cc1cc(C(=O)N/N=C/c2ccc(O)c(O)c2O)c2ccccc2n1,-2,82*,17,-1
O=C(Cn1nc2c(c1NC(=O)c1ccc(F)c(F)c1)CSC2)NCC1CCCO1 (configuration not stated),-1,3,-6,0
COC(=O)c1sc2nc3c(c(-c4ccc(C)o4)c2c1N)CCCC3,3,-7,5,0
CC1CC(C)CN(C(=O)c2cccc3ccccc23)C1 (configuration not stated),-1,7,-1,0
COc1cc(OC)c(NC(=O)CSc2nc3[nH]ncc3c(=O)n2-c2ccc(Cl)cc2)cc1Cl,1,0,15,0
CC1(C)CC(=O)C2=C(C1)Nc1ccc3ncccc3c1C2c1cn[nH]c1-c1ccc(F)cc1 (configuration not stated),-1,-2,35*,0
FC(F)(F)c1cc(Nc2nccc(-c3cncc(N4CCOCC4)c3)n2)ccc1Cl,-1,-1,-12,0
C=CCSc1nc2c(c(=O)[nH]c(=O)n2C)n1Cc1ccccc1Cl,1,4,-3,0
C/C(=N\NC(=O)c1ccc(Cl)cc1)c1ccc(F)cc1,0,16,-17,0
c1ccc(-c2nc3c(c(N4CCOCC4)n2)CN(Cc2cccnc2)CC3)cc1,-2,-10,-7,0
CCCNc1nc(Nc2ccccc2)nc2c1ncn2-c1ccsc1,0,10,55*,0
CC(C)N(CCNc1nc(Nc2nccc3ccccc23)nc2c1ncn2C(C)C)C(C)C,-1,20,50*,0
CCOc1ccc(C(C)=O)cc1CSc1nnc(Nc2ccccc2)s1,-1,-3,35*,0
COCCCNC(=O)c1cccn2c(=O)c3cc4ccccc4cc3nc12,1,-5,36*,0
Cc1nn(C)c(C)c1-c1cc(NCCc2ccc(O)cc2)nc(N)n1,3,10,37*,0
CNc1c(N)c(=O)oc2ccccc12,0,9,-27,0
CC(NC(=O)c1cc(COc2ccc3ncccc3c2)on1)c1ccc(F)cc1 (configuration not stated),2,10,38*,0
CCc1nc(SCC(=O)NCc2cccs2)c2c(C)c(C)sc2n1,0,4,-6,8.1*
Cc1nc2ccc(Cl)cc2c2c(NC=O)c3ccccc3n12,-2,17,12,0
CCOC(=O)c1c(NC(=O)CCCC(=O)O)sc2c1CCC(C(C)(C)C)C2 (configuration not stated),-2,4,-5,0
Cc1c(C(=O)Nc2ccc3c(c2)OCO3)oc2ccc3c(c12)C(=O)CC(C)(C)O3,0,1,42*,0
SMILES,GPR151 ag,MITF inh,TEAD-YAP block,FBW7 act
Cc1c([N+](=O)[O-])cc(C(=O)Nc2cccc(NC(=O)c3ccccc3)c2)cc1[N+](=O)[O-],0,0,-1,0
O=C1CN(C(=O)COC(=O)Cc2ccc(Br)cc2)c2ccccc2N1,-1,-2,1,0
CN(CCO)C1=CC(=[N+]2CCOCC2)CC(C)(C)C1,1,-5,5,0
CCN(Cc1cccc(OC)c1)C(=O)Nc1ccc(-c2cn[nH]c2)cc1O[C@H]1CCN(C)C1,-2,-9,-1,0
COc1ccc(Br)cc1C1C=C(c2cccs2)Nc2nnnn21 (configuration not stated),0,17,42*,0
COCCCNC(=O)/C(C#N)=C/c1c(Oc2ccccc2OC)nc2c(C)cccn2c1=O,-1,5,22,0
N#Cc1c(NC(=O)c2cccc3ccccc23)sc2c1CCCC2,0,-5,43*,0
CCOC(=O)c1c(NC(=O)c2cc(-c3cccs3)on2)sc(C)c1C,1,-8,-2,2.8*
O=C1N[C@@H](COCc2ccccc2)C(=O)N2CCN(C(=O)OCc3ccccc3)C[C@H]12,0,-8,3,0
Nc1nc2c(nc(N3CCOCC3)n2C2OC(CO)C(O)C2O)c(=O)[nH]1 (configuration not stated),-1,10,4,2.3*
CC1CCN(C2=NC(=O)/C(=C/c3ccccc3F)S2)CC1,-1,23,54*,0
COc1ccccc1CN1CCc2nnc(CNC(=O)c3ccccn3)n2CC1,-1,4,-4,0
O=c1cc2oc3cc(O)c(O)cc3c(-c3cccc(Cl)c3Cl)c-2cc1O,-1,102*,11,0
c1ccc(-n2cnc3c(NC4CC4)nc(Nc4ccc(N5CCOCC5)cc4)nc32)cc1,1,7,33*,0
COc1ccc(CNC(=O)c2c(C)[nH]c(C(C)=O)c2C)cc1,0,11,58*,0
Cc1nc(C)c(C(=O)NC(C)c2cnn(-c3ccccc3C)c2C)s1 (configuration not stated),2,1,54*,0
O=S(=O)(c1ccc2c(c1)OCCO2)N1CCCC(N2CCOCC2)C1 (configuration not stated),1,2,-8,0
Cc1ccccc1-c1cnnc(N(CCO)C(C)C)n1,1,-4,-8,0
Cc1ccnc(NC(=O)c2ccccc2Cl)c1,-5,13,35*,1
CC(C)Oc1ccc(C(=O)Nc2nnc(-c3ccccn3)o2)cc1,-7,7,36*,0
Cc1ccc[n+](C(C)C(=O)c2ccccc2)c1 (configuration not stated),0,10,1,0
OCc1ccc(-c2cnc3ccc(NC4CCC(O)CC4)nn23)cc1 (configuration not stated),2,9,51*,0
COc1ccc(C(=O)Oc2ccc(/C=N/N3C(=O)c4ccccc4C3=O)cc2[N+](=O)[O-])cc1,1,9,-8,0
Cc1ccc2nc(NC(=O)c3ccco3)sc2c1,-8,9,78*,0
CCN1CCN(Cc2cc(Cl)c3cccnc3c2O)CC1,1,50,47*,0
SMILES,GPR151 ag,MITF inh,TEAD-YAP block,FBW7 act
COc1cccc(CNc2cc(Nc3ccc(-c4ccncc4)cc3F)ncn2)c1,0,-7,-19,0
O=C(O)c1cc(S(=O)(=O)Nc2ccc(O)cc2)ccc1O,1,4,-2,0
Cn1c(=O)c2ncn(CC(=O)N/N=C/c3cc(Cl)ccc3O)c2n(C)c1=O,2,42,8,-1
CC(=O)N(CCCO)Cc1cc2cc(C)cc(C)c2[nH]c1=O,3,13,-7,0
CC(=O)OC12CC3CC(C1)C(=O)C(C3)C2,0,3,0,0
Cc1cnc(CNc2cc(-c3cncc(-c4ccccc4)c3)nc(C)n2)cn1,1,0,46*,0
Cn1nc(CC(=O)Nc2ccc3c(c2)OCO3)c2ccccc2c1=O,0,0,26,0
CN(C)c1ccc(/C=C/c2cc[n+](C)c3ccccc23)cc1,-2,50,92*,-1
OCCNc1nc(Nc2ccc3ncccc3c2)nc2c1ncn2-c1ccsc1,1,10,35*,0
Cc1ccc(/C=C2\CC/C(=C\c3ccc(C)o3)C2=O)o1,-1,58*,9,0
